Only some compounds are listed: those with a hit (about 9.4% of all), similar ones and a draw of the others.
ELG1 genotox = inducers of genotoxicity in HEK293T ELG1-luciferase cells; HEK293T ELG1-luciferase reporter, luminescence, 16 h; Potency, µM (top dose mostly 46 µM), for the others: at the top dose activity change, positive = activation, usual class: activators; actives 1.3% (n = 330,000); also: % of control where 0% means no effect; nearly all actives have a fitted effect of over 60% in size
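HEK293T cells expressing luciferase-tagged ELG1 were treated with compound or DMSO for 16 hr at 37°C. Luciferase activity was then read after 30 min with ONE-Glo at room temperature; rising signal flags genetic stress.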
ELG1 DNA repair = inhibitors of ELG1-dependent DNA repair in HEK293T cells; HEK293T ELG1-luciferase reporter, luminescence, 16 h; DNA damage induced by 5-fluorouridine; AID 504467; actives 2.3% (n = 330,000); Potency, µM (top dose mostly 46.1 µM), without a hit: at the highest dose activity change, negative = inhibition, most hits filed as inhibitors; also: % is scaled to controls: 0 for no effect and ±100 for the full control effect; nearly all actives have a fitted effect of over 55% in size
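Step one: seed 2,000 cells per well. Step two: pin-transfer compound or DMSO alongside 5-fluorouridine. Step three: incubate 16 hr, 37 °C, 5% CO2. Step four: add ONE-Glo, wait 30 min, read luminescence.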
Rab9 promoter act = activators of Rab9 promoter. Huh7 Rab9 promoter-luciferase reporter, luminescence, 24 h. Potency, µM (highest dose often 9.22 µM), for the others: at the top dose activation, negative = inhibition, hits mostly activators. actives 2.8% (n = 320,000). AID 485297; also: % of control where 0% means no effect; nearly all actives have a fitted effect of over 60% in size
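Luminescence read-out: Huh7 cells stably expressing Rab9-luciferase, treated 24 h with compound at 37 °C, then lysed with luciferase reagent for 10 min at ambient before reading.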
SMN2 splice up = SMN2 splice variant enhancement; HEK293 SMN2-luciferase splicing reporter, luminescence, 30-36 h; Potency, µM (doses to about 46.1 µM), for the others: at the top dose activity change, positive = activation, actives largely listed as activators; actives 2.8% (n = 210,000); also: % of control where 0% means no effect; nearly all actives have a fitted effect of over 55% in size
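qHTS luciferase splicing reporter: luminescence rises when SMN2 exon 7 is included in transfected HEK293 cells. Compound exposure lasted 30-36 h at 37C, with 4.5 mM final sodium butyrate as control, followed by a ONE-Glo read.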
FLuc counter = firefly luciferase modulation, counter-screen for miR-21 project; P08659; purified FLuc, Km substrates, luminescence inhibition; Potency, µM (highest dose often 57.5 µM), inactives show at the highest dose activity change, negative = inhibition, usual class: inhibitors; actives 6.9% (n = 360,000); AID 588342;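 also: plate controls were vehicle for no effect and reference inhibitor for full effect; nearly all actives have a fitted effect of over 55% in size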
Target sequence (P08659 whole entry, looked up): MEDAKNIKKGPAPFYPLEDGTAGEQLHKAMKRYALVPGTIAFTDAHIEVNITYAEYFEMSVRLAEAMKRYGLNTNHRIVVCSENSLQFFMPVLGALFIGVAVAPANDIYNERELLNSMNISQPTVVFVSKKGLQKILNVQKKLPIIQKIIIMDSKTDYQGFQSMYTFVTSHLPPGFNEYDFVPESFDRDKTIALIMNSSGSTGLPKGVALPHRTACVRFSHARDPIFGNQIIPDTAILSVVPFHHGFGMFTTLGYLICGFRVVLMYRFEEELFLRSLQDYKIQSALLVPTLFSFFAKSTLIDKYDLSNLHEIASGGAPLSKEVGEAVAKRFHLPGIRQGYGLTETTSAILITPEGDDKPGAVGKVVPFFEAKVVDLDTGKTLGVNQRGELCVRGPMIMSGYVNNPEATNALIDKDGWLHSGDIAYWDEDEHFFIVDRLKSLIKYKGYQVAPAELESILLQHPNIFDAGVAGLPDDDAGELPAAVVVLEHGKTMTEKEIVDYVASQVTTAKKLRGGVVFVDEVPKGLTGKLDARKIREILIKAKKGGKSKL
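Biochemical qHTS of compounds, final roughly 60 µM downward over six points, against 10 nM purified firefly luciferase using Km concentrations of substrates (10 uM D-luciferin, 10 uM ATP) in Tris acetate pH 7.5 buffer; luminescence output.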
NPC1 promoter act = NPC1 promoter activation. actives 2.4% (n = 320,000). Potency, µM (doses to about 9.22 µM), inactives show at the highest dose activation, usual class: activators. Huh7 NPC1 promoter luciferase reporter, 24 h; also: % of control where 0% means no effect; nearly all actives have a fitted effect of over 60% in size
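NPC1 promoter–luciferase Huh7 cells; 24 h compound; luminescence.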
Numbers without * were called inactive; ? = inconclusive; · = no result shown; [ ] = remark or other dose. Calls follow the shape of the dose curve; as a rule, active = well fitted curve in the direction sought with a large enough effect; inconclusive = small, poorly fitted or top-dose-only effect, or another doubt; inactive = no such curve, though single readings can be large; an effect the other way counts as inactive or inconclusive. Potency is read from the fitted curve at half-maximal effect.

SMILES | ELG1 genotox | ELG1 DNA repair | Rab9 promoter act | SMN2 splice up | FLuc counter | NPC1 promoter act
O=C(CSc1nc(-c2cccc(F)c2)[nH]c1-c1ccccc1)Nc1ccc2c(c1)OCCO2 | · | · | · | 37% | ? | ·
CN(CC(=O)Nc1ccccc1Br)C(=O)c1cc2c(s1)CCCCC2 | ? | ? | 29% | · | 11µM* | 26%
CCC(C(=O)Nc1ccc(F)cc1F)n1nc(-c2ccccc2)c2c(c1=O)CCCC2 (stereo not drawn) | · | · | · | 2% | -12% | ·
CCCOc1ccc(/C=N/NC(=O)CN2CCCCC2)cc1OCC | -11% | 0% | 0% | · | 7% | 3%
O=C(Nc1ccccc1O)c1csc2c1CCCC2 | ? | ? | ? | 16µM* | 9.5µM* | ?
CC1=NN(c2nc(-c3ccc(C)cc3)cs2)C(=O)C1N=Nc1ccccc1O (stereo not drawn) | -8% | ? | -52% | · | 11µM* | -38%
O=C(CN1CCN(Cc2ccccc2F)CC1)Nc1ccccc1Cl | 0% | 10µM* | -6% | · | -1% | 11%
CC(C)Cn1c(-c2cccs2)nc2nc3ccccc3nc21 | -8% | ? | 2% | -1% | ? | -1%
CCOc1ccccc1NC(=O)C1CCN(S(=O)(=O)c2ccc3c(c2)CCCN3C(C)=O)CC1 | · | · | · | · | 1% | ·
CCCCCC(=O)Nc1nc(C)c(-c2csc(Nc3cc(Cl)ccc3OC)n2)s1 | -3% | -6% | 2% | -18% | 4% | -6%
O=C(c1ccccc1)c1cnc(Nc2ccc(Cl)c(Cl)c2)s1 | 13% | 8% | 4% | -24% | 1% | -2%
COc1cc(NC(=O)c2c(C)oc3ncnc(N4CCCCC4)c23)cc(OC)c1 | · | · | · | · | 0% | ·
CC(C)(C)c1ccc(C(=O)Nc2ncn[nH]2)cc1 | ? | ? | 2.5µM* | 10µM* | 9.5µM* | 2.2µM*
O=C(Nc1ccc2c(c1)OCCO2)c1ccccc1 | 3.7µM* | ? | 0.79µM* | · | 3.4µM* | 0.45µM*
CCc1ccc(S(=O)(=O)NCc2ccc3c(c2)CCN3C(=O)c2ccc(C)cc2)cc1 | · | · | · | · | -8% | ·
C/C(=N\Nc1ccccc1)c1cccc(N)c1 | ? | 28% | ? | · | 21µM* | 22%
Cc1cc(N2CCN(C)CC2)nc2ccc(NC(=O)Nc3ccccc3Cl)cc12 | · | · | · | · | 1.7µM* | ·
Cn1ccnc1SCC(=O)Nc1ccccc1 | 2% | 24% | -1% | 6% | -15% | 1%
Cc1ccc(Nc2nc(N/N=C/c3c[nH]c4ccccc34)nc(N3CCOCC3)n2)cc1 | -8% | 16µM* | 1% | 8% | ? | 0%
Cc1ccc(-c2csc(N)n2)s1 | ? | ? | 8% | 3% | 15µM* | ?
CN(C)/C=C1\C(=O)N(c2ccc(Cl)cc2)CS1(=O)=O | ? | ? | ? | 29% | 17µM* | 3.2µM*
CC/C=C\C/C=C\C/C=C\C/C=C\C=C\C(O)CCCC(=O)O (stereo not drawn) | · | · | · | 1% | · | ·
CCOC(=O)Nc1ccc(C(=O)Oc2ccccc2)c(O)c1 | 16% | ? | ? | 8% | 15µM* | 19%
COc1cccc(N2CCN(C(=O)c3c(C)oc4ncnc(N5CCCCC5)c34)CC2)c1 | · | · | · | · | -13% | ·
CC(C)C(=O)Nc1ccc(Sc2ccc(F)cc2)cc1 | 0% | 10% | -1% | -8% | 1% | -3%
SMILES | ELG1 genotox | ELG1 DNA repair | Rab9 promoter act | SMN2 splice up | FLuc counter | NPC1 promoter act
COc1ccc(CCN2C(=O)C3C4C=CC(C5CC45)C3C2=O)cc1OC (stereo not drawn) | -3% | -2% | -2% | · | 7% | -1%
COc1cc(S(=O)(=O)NCCOC23CC4CC(CC(C4)C2)C3)c(OC)cc1Cl | -6% | 16µM* | -4% | -58% | -8% | -2%
COCCNC(=O)c1ccc2c(Cl)c3c(nc2c1)CCC3 | ? | ? | 3.5µM* | · | 8.5µM* | ?
CCOc1cc(-c2cc(-c3ccc(N)cc3)nc(N)c2C#N)ccc1O | -1% | ? | 9% | 13µM* | -13% | 1%
Cc1ccc(C2=NN(CC(=O)NC(C)c3ccccc3)C(=O)CC2)cc1 (stereo not drawn) | · | · | · | · | -1% | ·
Clc1ccc(OCc2nc(-c3ccccn3)no2)c(Br)c1 | 0.82µM* | ? | 0.45µM* | 0.56µM* | 0.21µM* | 0.35µM*
Cc1ccc(NC(=O)CCS(=O)(=O)c2ccc3c(c2)oc(=O)n3C)c(Br)c1 | · | · | · | · | 5% | ·
Cc1ccc(NC(=O)c2cc(F)c(F)cc2Cl)nc1 | ? | ? | 0.89µM* | · | 8.5µM* | 1.8µM*
CCOc1ccc2nc(NC(=O)c3ccoc3C)sc2c1 | ? | ? | 0.5µM* | 2.5µM* | 0.48µM* | 0.56µM*
CCOC(=O)c1c(C)[nH]c(C(=O)COC(=O)C23CC4CC(CC(Cl)(C4)C2)C3)c1C | -2% | 12µM* | -5% | 22% | 1% | -4%
Cc1ccc(COc2ccc(C)nc2[N+](=O)[O-])cc1 | 3.7µM* | ? | 0.71µM* | · | 2.4µM* | 0.79µM*
Cc1ccc(C(=O)NCc2ccco2)cc1 | 9% | ? | 15% | · | -19% | 14%
O=C(CNC(=O)c1ccc2c(c1)OCO2)N/N=C(Br)/C=C/c1ccccc1 | 0% | ? | -13% | -11% | -18% | -9%
COc1cc(OC)cc(C(=O)O/N=C(\N)c2cccc(C)c2)c1 | 0% | ? | ? | · | 24µM* | ?
Cc1ccc(NC(=O)C2CCC(CNS(=O)(=O)c3csc(C(N)=O)c3)CC2)cc1Cl (stereo not drawn) | · | · | · | · | -1% | ·
COc1ccc(Br)cc1CNC(=O)CN1C(=O)c2cccnc2Oc2ccc(C)cc21 | · | · | · | · | -13% | ·
CC(=O)N/N=C\c1ccccc1OC/C=C/c1ccccc1 | 16µM* | ? | 27% | · | -17% | ?
CCOc1ccc(-c2nnc(SCC(=O)NC3CC3)o2)cc1 | 7% | ? | -7% | · | ? | -8%
COc1cccc(C2=NN(C(C)=O)C(c3cn(-c4ccccc4)nc3-c3cccs3)C2)c1 (stereo not drawn) | · | · | · | 17% | 0% | ·
CC(C)n1cc(NC(=O)COc2ccccc2Cl)cn1 | 3% | 17% | 5% | · | -4% | -4%
C#Cc1cccc(NC(=O)c2ccc3c(c2)C(=O)N(Cc2cccnc2)C3=O)c1 | 1% | 17% | -5% | · | 13µM* | 3%
O=C(COc1ccc2oc(-c3ccccc3)cc(=O)c2c1)Nc1ccccc1 | 9% | ? | -5% | 0% | -22% | -2%

Assay outcomes from PubChem BioAssay.
